# Data: PubChem BioAssay
# Activity calls are given as the source filed them.
# Assays:
# [1] = optical density shifts of acrAB sulA E. coli – strain DRC41, OD650, 48 h, E. coli filamentation inducer project, primary screen (AID 1152); settings: higher = more signal, called active from +8 up or from −8 down;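 further: E. coli MC1000 strain DRC41 lacking acrAB efflux pump and sulA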
# [2] = probe aLefty1 binding on compound microarray – biochemical, small-molecule microarray, 635/667 nm fluorescence, primary screen (AID 1153); settings: higher = more signal;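 further: score merges spot fluorescence with signal-to-noise ratio from the scanned slide images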
# [3] = plasmodial surface anion channel blockers, osmotic lysis – cell-based, P. falciparum Indochina, OD700, 1 h, primary screen (AID 1154); settings: P. falciparum Indochina infected RBC osmotic lysis, higher = more signal, called active from +8 up or from −8 down
# [4] = plasmodial surface anion channel blockers, osmotic lysis – cell-based, P. falciparum Indochina, OD700, 2 h, primary screen (AID 1155);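 further: lysis reports solute entry through the parasite surface anion channel PSAC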; settings: P. falciparum Indochina infected erythrocytes, higher = more signal, called active from +8 up or from −8 down
# [5] = changes in parasitized red cell lysis, either direction – P. falciparum Indochina, OD700, 3 h, PSAC antagonist project, primary screen (AID 1156); settings: P. falciparum-infected erythrocytes, osmotic lysis, higher = more signal, called active from +8 up or from −8 down
# [6] = plasmodial surface anion channel blockers, osmotic lysis – cell-based, P. falciparum Indochina, OD700, 18 h, primary screen (AID 1157); settings: P. falciparum Indochina infected erythrocytes, osmotic lysis OD700, 18 h; higher = more signal, called active from +8 up or from −8 down
# [7] = S6 kinase pathway phospho-S6 level changes – cell-based, A549, cytoblot, luminescence, serum-stimulated, primary screen (AID 1158); settings: 5 h, higher = more signal;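 further: serum-stimulated A549 lung adenocarcinoma cells; signal is phosphorylated S6 detected by cytoblot immunostaining with HRP secondary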
# [8] = target: NADPH oxidase 2 (Homo sapiens) (UniProt P04839); test: compounds shifting NOX2 Amplex Red fluorescence – cell-based, HEK293-NOX2, PMA-stimulated, NOX inhibitor project, primary screen (AID 1159); settings: 45 min, higher = more signal, called active from +8 up or from −8 down; further: test concentration not given here
# NADPH oxidase 2 (Homo sapiens), sequence (P04839 whole entry, looked up): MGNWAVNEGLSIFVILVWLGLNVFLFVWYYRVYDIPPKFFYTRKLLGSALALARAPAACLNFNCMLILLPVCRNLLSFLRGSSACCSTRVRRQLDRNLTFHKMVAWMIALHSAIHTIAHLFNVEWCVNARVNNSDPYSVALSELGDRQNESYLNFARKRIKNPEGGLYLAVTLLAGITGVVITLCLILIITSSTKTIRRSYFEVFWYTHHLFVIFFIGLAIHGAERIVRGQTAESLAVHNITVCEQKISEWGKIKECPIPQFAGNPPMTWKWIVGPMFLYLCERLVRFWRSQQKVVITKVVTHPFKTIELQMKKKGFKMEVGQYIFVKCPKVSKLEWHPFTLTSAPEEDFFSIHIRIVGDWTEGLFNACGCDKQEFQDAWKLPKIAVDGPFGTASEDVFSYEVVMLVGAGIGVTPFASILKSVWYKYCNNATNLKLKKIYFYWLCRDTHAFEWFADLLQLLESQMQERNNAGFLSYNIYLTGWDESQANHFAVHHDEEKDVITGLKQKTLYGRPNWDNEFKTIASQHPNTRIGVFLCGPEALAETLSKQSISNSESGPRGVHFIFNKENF
# [9] = target: NADPH oxidase 4 (Homo sapiens) (UniProt Q9NPH5); test: compounds shifting NOX4 Amplex Red fluorescence – cell-based, HEK293-NOX4, tetracycline-induced, NOX inhibitor project, primary screen (AID 1160); settings: HEK293-NOX4, Amplex Red H2O2 fluorescence, 45 min; higher = more signal, called active from +8 up or from −8 down
# NADPH oxidase 4 (Homo sapiens), sequence (Q9NPH5 whole entry, looked up): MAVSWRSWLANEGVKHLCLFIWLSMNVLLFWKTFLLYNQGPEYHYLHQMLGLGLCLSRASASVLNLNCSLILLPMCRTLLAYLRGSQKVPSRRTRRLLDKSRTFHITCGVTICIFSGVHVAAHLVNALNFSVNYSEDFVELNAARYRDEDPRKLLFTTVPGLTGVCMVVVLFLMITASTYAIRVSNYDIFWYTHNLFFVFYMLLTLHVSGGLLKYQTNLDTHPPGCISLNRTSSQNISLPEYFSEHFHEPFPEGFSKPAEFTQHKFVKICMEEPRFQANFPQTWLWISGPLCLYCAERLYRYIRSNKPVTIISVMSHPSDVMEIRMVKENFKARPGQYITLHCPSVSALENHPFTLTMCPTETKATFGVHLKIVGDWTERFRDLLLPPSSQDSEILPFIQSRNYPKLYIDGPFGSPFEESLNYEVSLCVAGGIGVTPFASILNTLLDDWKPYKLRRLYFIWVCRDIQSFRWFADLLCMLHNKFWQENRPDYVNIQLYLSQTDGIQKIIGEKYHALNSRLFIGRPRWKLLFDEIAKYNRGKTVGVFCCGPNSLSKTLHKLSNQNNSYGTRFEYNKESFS
# [10] = target: NADPH oxidase 5 (Homo sapiens) (UniProt Q96PH1); test: compounds shifting NOX5 Amplex Red fluorescence – cell-based, HEK293-NOX5, NOX inhibitor project, primary screen (AID 1161); settings: HEK293-NOX5, ionomycin, 45 min, higher = more signal
# NADPH oxidase 5 (Homo sapiens), sequence (Q96PH1 whole entry, looked up): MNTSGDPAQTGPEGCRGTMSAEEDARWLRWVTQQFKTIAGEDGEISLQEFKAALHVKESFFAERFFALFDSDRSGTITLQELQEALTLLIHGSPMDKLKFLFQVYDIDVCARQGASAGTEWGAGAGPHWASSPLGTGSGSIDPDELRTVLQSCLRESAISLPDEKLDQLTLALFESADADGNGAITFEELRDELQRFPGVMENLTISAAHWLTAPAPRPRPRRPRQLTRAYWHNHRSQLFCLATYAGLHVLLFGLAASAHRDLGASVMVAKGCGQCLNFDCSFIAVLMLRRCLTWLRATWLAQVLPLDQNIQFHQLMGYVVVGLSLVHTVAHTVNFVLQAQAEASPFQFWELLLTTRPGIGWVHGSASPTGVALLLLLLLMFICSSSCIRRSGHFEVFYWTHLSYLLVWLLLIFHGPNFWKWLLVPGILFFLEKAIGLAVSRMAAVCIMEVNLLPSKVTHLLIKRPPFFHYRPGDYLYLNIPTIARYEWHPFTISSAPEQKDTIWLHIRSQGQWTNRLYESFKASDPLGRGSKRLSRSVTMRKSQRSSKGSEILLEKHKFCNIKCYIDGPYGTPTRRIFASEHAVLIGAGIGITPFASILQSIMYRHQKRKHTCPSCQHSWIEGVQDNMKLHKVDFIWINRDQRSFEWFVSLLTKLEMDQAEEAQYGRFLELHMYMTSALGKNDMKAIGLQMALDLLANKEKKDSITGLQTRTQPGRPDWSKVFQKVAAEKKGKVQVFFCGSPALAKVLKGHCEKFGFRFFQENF
# [11] = compound effects on lung adenocarcinoma cell viability – A549, calcein-AM fluorescence, 48 h, basal, profiling panel (AID 1162); settings: higher = more signal; further: test concentration not given here
# [12] = compound effects on differentiated 3T3-L1 adipocyte viability – cell-based, 3T3-L1 adipocytes, calcein-AM fluorescence, 48 h, basal, profiling panel (AID 1163); settings: 3T3-L1 adipocytes viability, higher = more signal; further: test concentration not given here
# [13] = compound effects on hepatocellular carcinoma cell viability – HepG2, calcein-AM fluorescence, 48 h, basal, profiling panel (AID 1164); settings: higher = more signal; further: test concentration not given here
# [14] = compound effects on multiple myeloma cell viability – MM1S, calcein-AM fluorescence, 48 h, basal, profiling panel (AID 1165); settings: higher = more signal;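 further: viability of MM1S multiple myeloma cells under basal unstimulated conditions; test concentration not given here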
# [15] = calcein-AM signal in unstimulated myeloma cells – cell-based, calcein-AM fluorescence, 48 h, PK04 Diversity Set, profiling panel (AID 1166); settings: RPMI8226 myeloma viability, higher = more signal;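 further: cells grown under basal conditions without added stimulus; test concentration not given here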
# [16] = JC-1 mitochondrial signal, unstimulated HepG2 cells – cell-based, JC-1 fluorescence, 24 h, 100 nL compound, profiling panel (AID 1167); settings: HepG2 mitochondrial potential, higher = more signal; further: test concentration not given here
# [17] = JC-1 mitochondrial signal, unstimulated adipocytes – cell-based, JC-1 fluorescence, 3T3-L1 adipocytes, 24 h, 100 nL compound, profiling panel (AID 1168); settings: JC-1 mitochondrial fluorescence, higher = more signal, called active from +8 up or from −8 down; further: test concentration not given here
# [18] = JC-1 mitochondrial signal, unstimulated myeloma cells – cell-based, JC-1 fluorescence, RPMI8226, 24 h, 100 nL compound, profiling panel (AID 1169); settings: JC-1 mitochondrial potential fluorescence, higher = more signal; further: test concentration not given here
# [19] = JC-1 mitochondrial signal, unstimulated MM1S myeloma – cell-based, JC-1 fluorescence, 24 h, 100 nL compound, profiling panel (AID 1170); settings: MM1S mitochondrial potential, higher = more signal; further: test concentration not given here
# [20] = resazurin metabolic signal in A549 cells – cell-based, resazurin fluorescence, 24 h, PK04 Diversity Set, profiling panel (AID 1171); settings: A549 viability, higher = more signal, called active from +8 up or from −8 down; further: test concentration not given here
SMILES,z-score [1],composite z-score [2],z-score [3],z-score [4],z-score [5],z-score [6],z-score [7],z-score [8],z-score [9],z-score [10],z-score [11],z-score [12],z-score [13],z-score [14],z-score [15],z-score [16],z-score [17],z-score [18],z-score [19],z-score [20]
CN1C(=O)C2C(C1=O)C1C=C(c3ccc(CO)cc3)C2C(C2CC2)N1Cc1cc2c(cc1Br)OCO2 (stereo not given),-0.515 (inactive),0.464,19.5 (active),3.1 (inactive),1.2 (inactive),-0.898 (inactive),1.05,-1.18 (inactive),-1.04 (inactive),-0.488,0.302,0.575,1.81,-0.387,-1.75,3.74,0.673 (inactive),-0.73,-0.565,-1.84 (inactive)
C#C[C@H](O[Si](C#CCCCCCC)(C(C)C)C(C)C)c1ccccc1,0.79 (inactive),-0.468,0.486 (inactive),-0.227 (inactive),-0.177 (inactive),0.433 (inactive),0.482,-1.09 (inactive),-0.782 (inactive),-1.97,0.303,0.102,-0.616,0.665,0.528,0.0244,-0.324 (inactive),0.179,-0.772,0.815 (inactive)
COC(=O)[C@@]1(Cc2ccc(OC)cc2)[C@H]2c3cc(C(=O)N4CCCC4)n(CCc4ccccn4)c3C[C@H]2CN1C(=O)c1ccccc1,-1.76 (inactive),0.496,1.15 (inactive),0.453 (inactive),0.924 (inactive),0.518 (inactive),0.958,0.48 (inactive),-2.11 (inactive),-3.82,-0.991,1.13,-0.946,0.0275,-1.7,1.1,-1.59 (inactive),-0.161,0.00382,-0.201 (inactive)
CC(c1ccccc1)C(O)C1C=CC2C(=O)N(c3ccccc3)C(=O)C2N1Nc1ccccc1F (stereo not given),0.207 (inactive),0.0146,0.784 (inactive),-0.11 (inactive),-0.597 (inactive),-0.865 (inactive),0.0297,-0.652 (inactive),-0.714 (inactive),0.381,-0.221,-0.146,-0.77,0.214,-0.975,-1.13,-0.994 (inactive),0.387,-0.289,0.959 (inactive)
CC(C)C(O)C1C=CC2C(=O)N(C)C(=O)C2N1N1CCCCC1 (stereo not given),-1.77 (inactive),0.134,0.193 (inactive),1.22 (inactive),0.0667 (inactive),1 (inactive),-0.87,-0.569 (inactive),-0.278 (inactive),-1.52,0.553,-0.0255,-0.306,-0.602,-1.34,-0.778,-0.307 (inactive),0.643,-0.189,-0.153 (inactive)
C=CC[C@]1(C(=O)NCCN2CCOCC2)N=C(c2ccc(OCCCO)cc2)O[C@H]1c1ccccc1N=[N+]=[N-],1.39 (inactive),0.14,30.7 (active),28.6 (active),2.5 (inactive),5.98 (inactive),-0.106,-0.798 (inactive),1.5 (inactive),0.108,0.0657,0.572,0.353,-1.05,-0.766,1.03,1.98 (inactive),-0.701,0.472,0.0624 (inactive)
COC(=O)[C@@]1(Cc2ccc(F)cc2)[C@H]2c3cc(C(=O)N(C)C)n(Cc4ccccn4)c3C[C@H]2CN1C(=O)c1ccccc1,-1.37 (inactive),1.13,0.755 (inactive),-0.692 (inactive),0.336 (inactive),-1.68 (inactive),0.388,0.467 (inactive),1.2 (inactive),-2.82,-1.48,0.311,0.291,0.263,-0.519,-0.21,-0.858 (inactive),-0.715,-1.01,0.45 (inactive)
C=C(CCCC)/C(=C/C[C@H](OC(C)=O)c1ccc(CO)o1)c1cc(C(=O)OC)ccc1OC,0.302 (inactive),-0.0501,1.99 (inactive),-0.526 (inactive),1.62 (inactive),-2.02 (inactive),1.61,-0.764 (inactive),-0.262 (inactive),-1.54,-0.0865,1.03,-0.888,-2.21,-2.15,-0.854,-0.356 (inactive),0.292,0.6,-0.684 (inactive)
C=CCC(OC(C)=O)[C@@H]1[C@@H](N(Cc2ccc(-c3cccc(C(F)(F)F)c3)o2)C(=O)Cc2ccc(OC)cc2)c2cc(OCCCO)ccc2N1C(=O)Cc1ccc(OC)cc1 (stereo not given in full),1.12 (inactive),-0.0547,1.66 (inactive),-0.139 (inactive),0.777 (inactive),-0.176 (inactive),1.37,-2.27 (inactive),-1.82 (inactive),-1.89,1.92,1.38,0.641,0.018,-1.02,2.08,-0.709 (inactive),-0.804,-0.757,0.139 (inactive)
Cc1ccc(N2C(=O)c3ccccc3[C@@H](C(=O)NCC(C)C)[C@@H]2c2ccc(CO)cc2)nc1,0.569 (inactive),-0.0186,3.15 (inactive),0.48 (inactive),1.38 (inactive),0.231 (inactive),0.0174,-0.0277 (inactive),0.918 (inactive),0.84,0.593,-0.136,0.558,-0.0617,0.662,2.02,1.09 (inactive),-0.482,0.133,-0.613 (inactive)
C=C(C(=O)CC[C@H](OC(=O)c1cccnc1)c1ccccc1OCCO)C(C)C,-0.378 (inactive),0.188,9.51 (active),0.943 (inactive),0.611 (inactive),0.381 (inactive),0.142,-1.85 (inactive),-0.81 (inactive),-2.03,0.219,-0.602,-0.967,-2.21,-1.69,-1.45,0.31 (inactive),-0.742,-0.477,0.626 (inactive)
COCCOC(=O)N1C(=O)[C@@]2(c3cc(C#CCCO)ccc31)[C@H](C(=O)NC[C@H](O)c1ccccc1)[C@H]1C(=O)O[C@H](c3ccccc3)[C@H](c3ccccc3)N1[C@@H]2c1ccc(OCCO)cc1,1.96 (inactive),-0.0276,3.45 (inactive),1.02 (inactive),-0.431 (inactive),0.212 (inactive),0.568,1.75 (inactive),1.13 (inactive),-0.0265,-0.339,1.22,-0.981,-0.97,-0.304,-1.25,0.623 (inactive),-0.8,-0.904,1.21 (inactive)
COc1ccc([Si](C)(C)[C@@H]2[C@@H](CCO)O[C@]3(C(=O)N(Cc4ccc(N5C(=O)c6cccc7cccc5c67)cc4)c4ccccc43)[C@H]2C)cc1,0.317 (inactive),0.0355,3.28 (inactive),3.22 (inactive),0.146 (inactive),2.22 (inactive),-0.511,0.806 (inactive),0.417 (inactive),2.96,-0.35,-0.903,-3.63,-1.6,-4.12,0.00779,1.89 (inactive),-1.11,-1.15,-1.43 (inactive)
COCCOC(=O)N1C(=O)[C@@]2(c3cc(C#CC4(O)CCCCCC4)ccc31)[C@H](c1ccc(O)cc1)N1[C@H](c3ccccc3)[C@H](c3ccccc3)OC(=O)[C@H]1[C@@H]2C(=O)N1CCc2cc(OC)c(OC)cc2C1,1.23 (inactive),-0.0099,-0.0535 (inactive),0.49 (inactive),0.44 (inactive),0.286 (inactive),0.0108,-0.0758 (inactive),0.139 (inactive),0.979,-0.742,0.0633,-0.592,-0.435,-0.165,-0.206,-0.947 (inactive),0.83,-0.494,1.65 (inactive)
CCCCC(=O)N(Cc1ccccc1F)[C@@H]1CC(C(=O)NCCO)=C[C@H](Oc2c(I)cc(CO)cc2OC)[C@H]1O,0.381 (inactive),0.298,5.42 (inactive),3.13 (inactive),2.17 (inactive),1.48 (inactive),0.245,1.27 (inactive),0.438 (inactive),-3.95,-0.435,1.65,-0.765,0.364,-1.7,0.197,-0.916 (inactive),-0.325,-0.0648,-0.873 (inactive)
C=CCC(OC(C)=O)[C@@H]1[C@@H](N(Cc2cc3ccccc3o2)C(=O)c2cccc3ccccc23)c2cc(OCCCO)ccc2N1C(=O)Cc1ccc(OC)cc1 (stereo not given in full),-0.901 (inactive),-0.195,1.7 (inactive),0.923 (inactive),1.66 (inactive),0.629 (inactive),0.907,-1.79 (inactive),-0.428 (inactive),-1.57,0.323,1.28,0.222,0.381,-1.05,2.46,-0.0309 (inactive),0.181,0.177,-1.38 (inactive)
COC(=O)[C@@]1(Cc2ccccc2)[C@H]2c3cc(C(=O)N(C)C)n(Cc4cc(F)c(F)c(F)c4)c3C[C@H]2CN1C(=O)c1ccccc1,-1.61 (inactive),0.611,8.57 (active),1.65 (inactive),0.893 (inactive),1.4 (inactive),-0.0786,-0.0214 (inactive),1.57 (inactive),2.13,-0.749,0.135,0.545,-2.11,-4.67,0.891,-1.35 (inactive),-0.368,-0.951,-0.0085 (inactive)
O=C(CS)NCCCCCNC(=O)[C@H]1C[C@H]2C(=O)N[C@@H](Cc3ccccc3)C(=O)N2[C@H]1c1cccc(OCCO)c1,1.77 (inactive),0.373,3.03 (inactive),0.724 (inactive),-2 (inactive),0.425 (inactive),0.9,1.69 (inactive),1.34 (inactive),0.687,0.917,-0.0063,0.585,0.898,-0.156,1.3,-0.0668 (inactive),-0.736,-0.256,0.363 (inactive)
